# In ChEMBL document CHEMBL3988442, “University of Dundee, Small-Polar-MMV Screening Library” (2021):
# The campaign covered roughly 38,000 compounds. About 1,200 (3.2%) showed an effect of 50% or more. The median lay at about -58%. The sample as a whole holds a higher share of strong results than the screen did.
# System: Plasmodium falciparum
# Experiment: Calibr Malaria Delayed Death Assay SOP
# Assay type: functional, organism-based
# Parameters: scale not given: in the data most compounds retested in dose-response had high values
# Conditions: concentration 4.99e-06 (unit not given; other assays of the set use mol/L)
row,SMILES,Percent Effect
1,Cc1nc(C2CCCN(C(=O)c3cc(-c4ccccc4)[nH]n3)C2)no1 (stereo not given),-103.7%
2,COCCCC1CCN([C@@H]2c3ccccc3C3(CCNCC3)[C@H]2O)CC1,36.42%
3,CC(c1ccncc1)N(C)S(C)(=O)=O (stereo not given),-81.75%
4,COc1cc(N2CC[C@@H]3O[C@@H](C(=O)NCCN(C)C)C[C@@H]32)ncn1,-52.73%
5,Cc1nonc1OCCNC(=O)CCCc1ccc(Cl)cc1,-154.2%
6,CN(Cc1cccnc1)[C@@H]1CN(c2ccccn2)[C@@H]2CCCO[C@H]12,-39.6%
7,O=C(O)C(F)(F)F.O=C(O)C(F)(F)F.O=C(O)C(F)(F)F.c1cc(CN2CCCC23CCCN(Cc2ccoc2)C3)ccn1 (stereo not given),-115.9%
8,COc1ccc(C[C@H]2CN(c3nnc(C)s3)CC[C@H]2OC)cc1.O=C(O)C(F)(F)F,-6.177%
9,CN(C)CC1COCCN1C(=O)C1(c2cccs2)CCCC1.O=CO (stereo not given),30.77%
10,Cc1ccc(S(=O)(=O)CCC(=O)N(C)Cc2cnn(C)c2)cc1,-22.92%
11,CCc1cnc(C)nc1NCCN1CCC(O)CC1,-33.54%
12,O=C(O)C(F)(F)F.O=C1COC2(CCN(c3ncccn3)CC2)CN1Cc1ccccn1,-77.45%
13,Cn1cc(-c2ncnc3c2CCN(C(=O)c2cnccn2)CC3)cn1,-80.91%
14,COC1CN(C(=O)Cc2cccs2)CCC(=O)N(C)c2ccccc21 (stereo not given),-19.51%
15,CC(C)N(CC(N)=O)C(=O)c1cnc(-c2ccc3c(c2)OCO3)s1,-184.6%
16,COc1ccc(CN2CCCC(Cn3nc(C)nc3C)C2)cc1F (stereo not given),-17.07%
17,CSCCC(NC(=O)c1nc(SC)ncc1Cl)C(=O)O (stereo not given),-13.47%
18,Cc1cccc(CN2CCOCC3(CCN(C4CCOCC4)C3)C2)c1.O=C(O)C(F)(F)F.O=C(O)C(F)(F)F (stereo not given),78%
19,Cc1cc(C(=O)N2CC(O)CO2)c2cccc(C)c2n1 (stereo not given),-103.4%
20,CC(C)C(=O)N1CCCC2(CCCN2CC2CCCC2)C1.O=C(O)C(F)(F)F (stereo not given),59.96%
21,O=C(c1ccnc(N2CCOC(C(F)(F)F)C2)c1)N1CCCC1 (stereo not given),-34.44%
22,COc1cccc2c1ccn2CCC(=O)Nc1c2c(nn1C)CSC2,27.59%
23,Cn1ccnc1CN1CCC2(CC1)CN(Cc1cccnc1)C(=O)CO2.O=C(O)C(F)(F)F.O=C(O)C(F)(F)F,-38.55%
24,Cc1ccc(F)c(S(=O)(=O)NCCc2nnc[nH]2)c1,-33.36%

row,SMILES,Percent Effect
1,COc1ccc(C(C)NCc2ccsc2)cc1Cn1cccn1 (stereo not given),71.68%
2,O=C(CO)N1C[C@H]2CN(Cc3cccc(F)c3)C(=O)[C@H]2C1,-121.2%
3,Cc1cnc2c(c1NCc1cccs1)c(=O)n(C)c(=O)n2C,3.342%
4,COc1ncc(C2(O)CCN(Cc3cc(F)ccc3F)CC2)c(OC)n1.Cl,-42.34%
5,CN(Cc1cc2cc(F)ccc2[nH]1)C(=O)C1CC(=O)N(C2CCCC2)C1 (stereo not given),12.79%
6,COc1ccc(CN2C[C@@H]3OCCN(CCN(C)C)[C@@H]3C2)cc1.O=C(O)C(F)(F)F.O=C(O)C(F)(F)F.O=C(O)C(F)(F)F,65.18%
7,CCOCCC(=O)Nc1ccnn1-c1ccc(Cl)cc1,-25.55%
8,Cc1cc(C(=O)N2CCNC(=O)C2)c(C)n1Cc1ccccn1,-70.27%
9,CCCn1nc2c(cc1=O)CN(Cc1nc(-c3ccoc3)no1)CC2,-48.33%
10,O=C(O)C(F)(F)F.O=C(c1c[nH]cn1)N1CCC(F)(F)C2(CCN(c3cccc(F)c3)C2)C1 (stereo not given),85.76%
11,O[C@H]1[C@H](NCCc2cnccn2)c2ccccc2C12CCNCC2,-10.61%
12,COc1ccc(CCC(=O)NCCN2CCC(c3cccs3)CC2)cc1,74.85%
13,Cc1cc(-n2cccn2)ccc1CN1CCOCC(CN(C)C)C1 (stereo not given),73.33%
14,CC(C)c1nn(C)c(N(C)C)c1CNC1CCOc2ccccc21 (stereo not given),-13.52%
15,Cc1cc(C)c2[nH]c(C(=O)NCCN3CCCC3=O)c(C)c2c1,-119.1%
16,O=C(NC1CC2(CCN(CCO)CC2)c2ccccc21)c1ccno1.O=C(O)C(F)(F)F (stereo not given),-16.34%
17,CNC(=O)[C@@]12CCC3(CCN(S(=O)(=O)C4CC4)CC3)[C@@H]1CN(C(C)=O)C2,-121.6%
18,CC(C)CCN1CCN(CC(=O)Nc2ccc3nsnc3c2)CC1,-73.84%
19,CCN1CCN(S(=O)(=O)c2cc(Cl)c(Cl)cc2C)CC1,69.76%
20,O=C(COCC(=O)N(c1ccccc1)c1ccccc1)N1CCCCC1,-158.5%
21,Cc1ncc(CN(C)CC(O)c2ccc(OC(F)(F)F)cc2)s1 (stereo not given),62.45%
22,COc1ccccc1N1CCC(CNC(=O)N(C)Cc2ccco2)C1 (stereo not given),-114.8%
23,COc1cc(CNCC(O)c2ccccc2)cc2c1OCO2.Cl (stereo not given),59.91%
24,CC1=N[C@@]2(CC[C@@H]3CN(CC(=O)N(C)C)C[C@@H]32)C(=O)N1CC1CC1.O=C(O)C(F)(F)F,-113.5%

row,SMILES,Percent Effect
1,COc1ccc(OCC2CCCN(Cc3ccncc3)C2)cc1 (stereo not given),2.701%
2,COc1ccc(F)cc1CN1CCCC(c2cc(C(N)=O)[nH]n2)C1 (stereo not given),-17.41%
3,COCCN(C)C[C@@H]1CCC[C@@H]2CN(Cc3ccc(OC)nc3)C[C@@H]21.O=C(O)C(F)(F)F.O=C(O)C(F)(F)F,78.92%
4,CN(Cc1ccco1)C[C@@H]1OC[C@H]2CN(Cc3nccs3)CC[C@H]21.O=C(O)C(F)(F)F.O=C(O)C(F)(F)F,-54.97%
5,Cc1cnc(NC(=O)c2ccc(-n3ncc(C#N)c3N)cc2)s1,-56.37%
6,O=C(NCc1ccccc1)NCC1CCN(Cc2ccsc2)CC1,-54.93%
7,c1ccc2[nH]c(C3CCN(Cc4nnc(C5CC5)o4)CC3)cc2c1,-66.02%
8,Cc1csc2ncnc(N3CCCC(Cn4cc(C(C)(C)O)nn4)C3)c12 (stereo not given),-82.82%
9,CSCCCN1C[C@H](NC(=O)c2cc(C3CC3)on2)[C@@H](C2CC2)C1,21.88%
10,CSc1ncn(-c2nc(NC3CC3)nc(N(C)C)n2)n1,-74.3%
11,Cc1ccc(-c2n[nH]cc2CNCC2CCN(CC(C)O)CC2)cc1 (stereo not given),-46.8%
12,N#CCCCS(=O)(=O)NC1(c2cccc(Cl)c2)CC1,-108.7%
13,CCCc1nnc(N2CCN(Cc3ccccc3OC)CC2)o1,-122.5%
14,Cc1nc(CN2CCC23CCN(Cc2ccoc2)CC3)cs1,35.85%
15,Cc1ccc(CS(=O)(=O)N2Cc3c(CN(C)C)nn(C)c3C2)cc1.O=C(O)C(F)(F)F,28.75%
16,CCOc1ncccc1CNS(=O)(=O)c1ccc2c(c1)CCO2,-29.02%
17,CC(C)c1noc(CCNC(=O)N2CCN(c3cccs3)CC2)n1,-17.65%
18,COCC1CC2(CCN(C(=O)c3ccccc3C)CC2)CN1C(C)C.O=C(O)C(F)(F)F (stereo not given),-58.35%
19,CN1[C@H](Cn2cncn2)C[C@@H]2CN(Cc3cccc(C#N)c3)CC[C@@H]21.O=C(O)C(F)(F)F.O=C(O)C(F)(F)F,-71.32%
20,O=C(O)C(F)(F)F.O=C(O)C(F)(F)F.c1ccc(CN2CCCC3(CCN(CC4CCCO4)CC3)C2)nc1 (stereo not given),10.98%
21,Cc1nccn1CCCC(=O)N1CCCN(c2cccnn2)CC1,-112.5%
22,CN1CCC(N(Cc2ccncc2)Cc2nc3c(s2)CCCC3)CC1,7.357%
23,COCC(O)CNC(=O)c1cc(COc2ccc3c(c2)CCCC3)on1 (stereo not given),-3.069%
24,CSc1ccc2c(C)cc(N[C@@H](C)CO)nc2c1,13.21%

row,SMILES,Percent Effect
1,CC(C)CN1CCC(NCCNc2cccnc2)CC1,78.75%
2,O=S(=O)(NCC(O)c1cccs1)c1ccccc1Cl (stereo not given),-35.17%
3,Cc1ccc(S(=O)(=O)NCC(O)c2ccoc2)s1 (stereo not given),-144.6%
4,Cc1cc(NC(=O)CCN2CCCCC2Cn2cccn2)no1 (stereo not given),-23.88%
5,Cl.O=C(C1CC1)N1CCc2ccccc2C12CCNCC2,-61.72%
6,CN1C(=O)C2(CCN(c3nccc4occc34)CC2)c2ccccc21,-46.41%
7,COCC1CCCN(C(=O)c2ccc(N(C)Cc3cnn(C)c3)nc2)C1 (stereo not given),-103.7%
8,Cc1nc(N(C)C)nc(-c2cccc(-c3ccn(CCCF)n3)c2)c1C,-133.9%
9,O=C(NCC1CCOC1)c1csc(-c2ccc(F)cc2)n1 (stereo not given),-133.9%
10,Cc1cnn(CCNCC(O)c2ccc3c(c2)OCCO3)c1 (stereo not given),-44.13%
11,CCn1cc(CNC2CCN(c3c(F)cccc3F)C2)cn1 (stereo not given),-15.51%
12,Cc1nn(C)c2ncc(NC(=O)N3CCCCCC3)cc12,-40.12%
13,CCN1CCO[C@@H]2CN(S(=O)(=O)c3cccs3)CC[C@@H]2C1.O=C(O)C(F)(F)F,37.95%
14,CN1CCN(c2ccc(NC(=O)c3ccccn3)c(C(F)(F)F)c2)CC1,-41.85%
15,Cc1cc(CN2CCC(CNS(=O)(=O)c3ccccc3F)CC2)c(C)o1,78.36%
16,O=C(C1=CCCC1)N1C[C@@H]2COC[C@]2(COCC2CC2)C1,-77.68%
17,Cc1ccc([C@H]2CN(C(=O)C3CCC3)C[C@@H]2N)o1,-3.638%
18,Cc1nc2c(c(N(C)C)n1)CCN(C(=O)c1ccc(N)nc1)C2,-40.57%
19,CC(C)N(CCCNC(=O)C1CCOCC1)S(C)(=O)=O,-53.5%
20,OC1CCN(c2ccnc3c(F)cc(Br)cc23)CC1,-18.79%
21,CC(C(=O)Nc1cccc(Cl)c1SC(F)F)S(C)(=O)=O (stereo not given),-87.5%
22,CNC(=O)[C@H]1C[C@@H]2CN(C(=O)NCCc3ccccc3)C[C@H]1O2,-57.69%
23,CC(C)CN1CC(C(=O)NCCOc2ccc3c(c2)OCO3)CC1=O (stereo not given),-115.4%
